PubChem BioAssay (EPA / NIEHS)
Values joined by “and” are separate entries in the source; they are usually repeats but may differ in a detail not shown here. Equal values may be shown once. Inconclusive results are not listed. Active and inactive are the calls of the source. Rule for the calls: active = hit-call score of the fitted dose curve at least 0.9, where 1 is the maximum; inconclusive = response in the unintended direction; inactive = score below 0.9.

target: Cellular tumor antigen p53 (Homo sapiens) (UniProt P04637); experiment: TOX21_p53_BLA_p5_ratio: Tox21 HCT-116 p53 Agonism Beta-lactamase Assay, Ratio, Phase 5 (AID 2283599)
How it was run: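 Beta-lactamase reporter ratio (blue 460 nm over green 530 nm, 405 nm excitation) after 2 h CCF4-AM loading, in HCT-116 cells exposed 16 h at 37 C to compounds pinned at 217-fold dilution. Increases relative to DMSO baseline scored.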

Sequence of Cellular tumor antigen p53 (Homo sapiens) (P04637 whole entry, looked up): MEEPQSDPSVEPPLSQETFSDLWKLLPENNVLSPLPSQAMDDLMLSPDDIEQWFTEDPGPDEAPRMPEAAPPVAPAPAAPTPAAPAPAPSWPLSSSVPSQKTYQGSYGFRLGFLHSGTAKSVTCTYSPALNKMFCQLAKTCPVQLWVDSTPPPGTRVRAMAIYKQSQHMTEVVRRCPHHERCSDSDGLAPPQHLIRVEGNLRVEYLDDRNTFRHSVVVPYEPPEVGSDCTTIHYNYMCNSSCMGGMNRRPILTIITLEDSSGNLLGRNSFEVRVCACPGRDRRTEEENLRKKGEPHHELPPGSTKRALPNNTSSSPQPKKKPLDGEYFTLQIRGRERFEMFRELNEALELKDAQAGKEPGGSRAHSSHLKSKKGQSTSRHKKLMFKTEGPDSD

SMILES | outcome
CCCCCOC(=O)CCC | inactive
CCOC(=S)SSC(=S)OCC | inactive
CCCC/C=C\CCCCCCCCCC=O | inactive
O=C(O)COCCN1CCN(C(c2ccccc2)c2ccc(Cl)cc2)CC1 (configuration not stated) | inactive
CC(C)=CCO | inactive
O=C(O)CCSCCC(=O)O | inactive
CCCCCCOC(=O)CC | inactive
CC(C#N)(CCC(=O)O)N=NC(C)(C#N)CCC(=O)O (configuration not stated) | inactive
C=C(C)C(=O)O[C@H]1C[C@@H]2CC[C@@]1(C)C2(C)C | inactive
CC(C)[C@H]1CC[C@@H](C)CC1=O | inactive
CCC(C(=O)NC(N)=O)c1ccccc1 (configuration not stated) | inactive
C=CCOC(=O)CCC1CCCCC1 | inactive
CC(C)(C)NC(N)=O | inactive
OCC(CO)(CO)COCC(CO)(CO)CO | inactive
CCCCCCCCCCCCCC(=O)O | inactive
CC(C)=CCCC(C)=CCCC(C)=CCO | inactive
CCCCNC(=O)NS(=O)(=O)c1ccc(C)cc1 | inactive
CC(C)OP(=O)(CP(=O)(OC(C)C)OC(C)C)OC(C)C | inactive
Nc1ccc(S(=O)(=O)O)c(N)c1 | inactive
O=C(Nc1ccccc1)c1cc([N+](=O)[O-])ccc1Cl | inactive
CCC(=O)OCc1ccccc1 | inactive
C=C[C@@H](C)CCC=C(C)C | inactive

test system: not listed separately; experiment: TOX21_p53_BLA_p5_viability: Viability Assessment in the Tox21 HCT-116 p53 Agonism Beta-lactamase Assay, Phase 5 (AID 2283600)
How it was run: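 4000 cells/well; 5 h pre-incubation; DMSO compounds pin-transferred, 217-fold dilution; 16 h, 37C/5% CO2; CCF4-AM 2 h RT; CellTiter-Glo 30 min RT; luminescence.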

SMILES | outcome
CCCCCOC(=O)CCC | inactive
CCOC(=S)SSC(=S)OCC | inactive
CCCC/C=C\CCCCCCCCCC=O | inactive
O=C(O)COCCN1CCN(C(c2ccccc2)c2ccc(Cl)cc2)CC1 (configuration not stated) | inactive
O=C(O)CCSCCC(=O)O | inactive
CC(=O)O[C@H](CC(=O)[O-])C[N+](C)(C)C | inactive
CN1[C@@H]2CC(OC(=O)[C@H](CO)c3ccccc3)C[C@H]1[C@@H]1O[C@@H]12 (some centres not stated) | inactive
O=Nc1ccc(Nc2ccccc2)cc1 | inactive
CC(C#N)(CCC(=O)O)N=NC(C)(C#N)CCC(=O)O (configuration not stated) | inactive
CC(C)[C@H]1CC[C@@H](C)CC1=O | inactive
CC(O)C(C)O (configuration not stated) | inactive
CCC(C(=O)NC(N)=O)c1ccccc1 (configuration not stated) | inactive
CNCCO | inactive
CC1CC(OC(=O)c2ccccc2O)CC(C)(C)C1 (configuration not stated) | inactive
CC(C)Oc1ccccc1O | inactive
CC(C)(C)NC(N)=O | inactive
OCC(CO)(CO)COCC(CO)(CO)CO | inactive
CCCCCCCCCCCCCC(=O)O | inactive
CC(C)=CCCC(C)=CCCC(C)=CCO | inactive
CCCCNC(=O)NS(=O)(=O)c1ccc(C)cc1 | inactive
CN(C)CCCN | inactive
CC(C)c1ccc(C(C)C)cc1 | inactive
COC(C)CCO (configuration not stated) | inactive
Nc1ccc(S(=O)(=O)O)c(N)c1 | inactive
O=C(Nc1ccccc1)c1cc([N+](=O)[O-])ccc1Cl | inactive
CCC(=O)OCc1ccccc1 | inactive
C=C[C@@H](C)CCC=C(C)C | inactive

target: Cellular tumor antigen p53 (Homo sapiens) (UniProt P04637); experiment: TOX21_p53_BLA_p4_ratio: Tox21 HCT-116 p53 Agonism Beta-lactamase Assay, Ratio, Phase 4 (AID 2283601)
How it was run: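 Signal is the blue/green (460nm/530nm) ratio of cleaved versus uncleaved CCF4-AM substrate, read after 2 h substrate loading. Cells were HCT116 carrying the p53-responsive beta-lactamase reporter, dosed 16 h at 37C, 5% CO2; CellTiter-Glo measured in parallel.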

SMILES | outcome | AC50
CCOC(=S)SSC(=S)OCC | inactive | 
CCOc1ccccc1OCC | inactive | 
CC(=O)Nc1ccccc1O | inactive | 
CCCC/C=C\CCCCCCCCCC=O | inactive | 
CN1[C@@H]2CC(OC(=O)[C@H](CO)c3ccccc3)C[C@H]1[C@@H]1O[C@@H]12 (some centres not stated) | inactive | 
O=Nc1ccc(Nc2ccccc2)cc1 |  | 76.2 µM (active) and 63 µM (active)
C=C(C)C(=O)O[C@H]1C[C@@H]2CC[C@@]1(C)C2(C)C | inactive | 
CCC(C(=O)NC(N)=O)c1ccccc1 (configuration not stated) | inactive | 
CC1CC(OC(=O)c2ccccc2O)CC(C)(C)C1 (configuration not stated) | inactive | 
C=CCOC(=O)CCC1CCCCC1 | inactive | 
CC(C)(C)NC(N)=O | inactive | 
OCC(CO)(CO)COCC(CO)(CO)CO | inactive | 
CCCCCCCCCCCCCC(=O)O | inactive | 
CC(C)=CCCC(C)=CCCC(C)=CCO | inactive | 
CCCCNC(=O)NS(=O)(=O)c1ccc(C)cc1 | inactive | 
CN(C)CCCN | inactive | 
CC(C)c1ccc(C(C)C)cc1 | inactive | 
CC(C)OP(=O)(CP(=O)(OC(C)C)OC(C)C)OC(C)C | inactive | 
O=C(OCc1ccccc1)C(=O)OCc1ccccc1 | inactive | 
Nc1ccc(S(=O)(=O)O)c(N)c1 | inactive | 
O=C(Nc1ccccc1)c1cc([N+](=O)[O-])ccc1Cl | inactive | 
CCC(=O)OCc1ccccc1 | inactive | 
C=C[C@@H](C)CCC=C(C)C | inactive | 
